Sampled rows, rich in hits. Any-hit rate of the full collection: about 11%.
IMPase Li cell: qHTS Assay for Identifying the Cell-Membrane Permeable IMPase Inhibitors: Potentiation with Lithium; Potency, µM (series often up to 59.4 µM), without a hit: at the top dose activity, negative = IMPase inhibition, hits mostly inhibitors; CHO-M1 cells, IP1 TR-FRET (IP-One), carbachol + lithium; 210,000 compounds, 0.35% hits; active = well fitted curve in the direction sought with a large enough effect; inconclusive = small, poorly fitted or top-dose-only effect, or another doubt; inactive = no such curve, though single readings can be large; an effect the other way counts as inactive or inconclusive;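 note: IP1 builds up when IMPase is blocked and the TR-FRET signal falls; potency is the fitted concentration of half-maximal effect; plate controls were basal vehicle for no effect and high inhibitor control for full effect; nearly all actives have a fitted effect of over 50% in size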
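IP1 accumulation measured by competitive TR-FRET in lysed CHO-M1 cells after 30 min compound exposure at 37C, with a small lithium addition to potentiate weak responses. Hill-equation AC50 from ratio and donor-channel data.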
HPGD inh: qHTS Assay for Inhibitors of HPGD (15-Hydroxyprostaglandin Dehydrogenase); 15-hydroxyprostaglandin dehydrogenase [NAD(+)] (Homo sapiens), P15428; purified HPGD, NADH fluorescence kinetic, PGE2 substrate; 150,000 compounds, 4.3% hits; Potency, µM, without a hit: top-dose activity change, negative = inhibition, actives largely listed as inhibitors; note: potency is the fitted concentration of half-maximal effect
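NADH formation kinetics: reaction with 30 uM PGE2 and 1 mM NAD+ (final), 20 nM enzyme, Tris-HCl pH 8 with Tween 20, after 15 min compound preincubation at room temperature. Fluorescence change, last versus first of five reads.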
12-hLO inh: qHTS Assay for Inhibitors of 12-hLO (12-human lipoxygenase); AID 1452, 2008; 150,000 compounds, 0.12% hits; Potency, µM (series often up to 57.1 µM), inactives show top-dose activity change, negative = inhibition, hits mostly inhibitors; purified 12-hLO, xylenol orange hydroperoxide absorbance; Polyunsaturated fatty acid lipoxygenase ALOX12 (Homo sapiens), P18054; active = well fitted curve in the direction sought with a large enough effect; inconclusive = small, poorly fitted or top-dose-only effect, or another doubt; inactive = no such curve, though single readings can be large; an effect the other way counts as inactive or inconclusive; note: potency is the fitted concentration of half-maximal effect; nearly all actives have a fitted effect of over 55% in size
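Lipoxygenase turnover measured by absorbance at 573 and 405 nm after Fe-XO development. Human 12hLO 150 nM, arachidonate 40 uM, pH 7.0 Hepes buffer with detergent; 15 min compound preincubation, 30 min reaction.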
PNC inhibitor: High Content Assay for Compounds that inhibit the Assembly of the Perinucleolar Compartment | PC3M PTB-GFP, PNC prevalence imaging, 16 h; hits give low values | activity change (PNC), negative = inhibition, % at 10 µM | 140,000 compounds, 3.1% hits;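 active = readout at or below -70, meaning at least 70% loss of cells showing the perinucleolar compartment, a nuclear body marking cancer cells; inconclusive = readout between -30 and a set limit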;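 note: plate controls were DMSO wells for no effect and camptothecin positive control wells for full effect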
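Compounds are pinned in duplicate onto adhered PC3M cells stably expressing GFP-tagged PTB and incubated 16 h at 37 C. Cells are then fixed, nuclei stained with Hoechst, and PNC-positive cells counted.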
ALDH1A1 inh: qHTS Assay for Inhibitors of Aldehyde Dehydrogenase 1 (ALDH1A1); Aldehyde dehydrogenase 1A1 (Homo sapiens), P00352; Purified ALDH1A1, NADH fluorescence, propionaldehyde substrate; Potency, µM (doses to about 75.3 µM), for inactives: top-dose activity, negative = inhibition, actives largely listed as inhibitors; 220,000 compounds, 7.3% hits; AID 1030, 2008;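 note: potency is the fitted concentration of half-maximal effect; plate controls were no enzyme wells and a reference inhibitor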
Target sequence (P00352 whole entry, looked up): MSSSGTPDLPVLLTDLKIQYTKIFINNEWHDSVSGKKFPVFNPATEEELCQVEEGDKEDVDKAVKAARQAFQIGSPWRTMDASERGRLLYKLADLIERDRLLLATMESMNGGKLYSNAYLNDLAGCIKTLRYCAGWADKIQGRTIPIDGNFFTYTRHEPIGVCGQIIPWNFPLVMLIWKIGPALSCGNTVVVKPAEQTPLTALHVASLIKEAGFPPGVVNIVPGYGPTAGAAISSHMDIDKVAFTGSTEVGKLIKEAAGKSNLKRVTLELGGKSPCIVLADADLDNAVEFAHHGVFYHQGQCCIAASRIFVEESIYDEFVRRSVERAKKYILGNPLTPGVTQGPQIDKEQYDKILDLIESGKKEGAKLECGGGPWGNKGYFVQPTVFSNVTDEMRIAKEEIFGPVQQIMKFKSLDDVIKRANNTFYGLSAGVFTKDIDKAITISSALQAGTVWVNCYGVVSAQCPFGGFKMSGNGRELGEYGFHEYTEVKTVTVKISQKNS
IMPase inh: qHTS Assay for Identifying the Cell-Membrane Permeable IMPase Inhibitors | AID 901, 2007 | inhibition (IP1 accumulation), % at 46.1 µM | CHO-M1 cells, IP1 accumulation, HTRF TR-FRET ratio | 120,000 tested, under 10 active | Inositol monophosphatase 1 (Rattus norvegicus), P97697; active = well fitted curve in the direction sought with a large enough effect in the signal ratio, not every such curve was filed as active; inconclusive = small, poorly fitted or top-dose-only effect, or a change in a side signal; inactive = no such curve, though single readings can be large or run the other way; the % refers to the signal ratio;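 note: cells stimulated with carbachol in lithium chloride buffer; plate controls were DMSO basal wells for no effect and reference inhibitor wells for full effect; higher means more IMPase inhibition seen as more IP1 and lower FRET ratio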
Target sequence (P97697 whole entry, looked up): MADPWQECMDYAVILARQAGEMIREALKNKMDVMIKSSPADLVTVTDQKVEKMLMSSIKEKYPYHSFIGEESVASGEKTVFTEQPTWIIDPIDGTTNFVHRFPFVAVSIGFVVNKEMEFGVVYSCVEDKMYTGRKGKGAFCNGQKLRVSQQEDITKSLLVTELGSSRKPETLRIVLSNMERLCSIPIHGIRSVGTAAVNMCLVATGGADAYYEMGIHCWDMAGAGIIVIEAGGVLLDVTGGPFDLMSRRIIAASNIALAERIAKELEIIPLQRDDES
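Cellular IMPase inhibition is scored as a rise in cytosolic IP1, detected by competitive TR-FRET between d2-labelled IP1 and a europium anti-IP1 antibody. M1-expressing CHO cells were stimulated with carbachol for 30 min at 37C, with lithium (50 mM LiCl) present in the buffer.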
The depositor's hits bear a star; u = inconclusive; x = no result shown; ! = a repeat was not active; [ ] = remark or other dose. Unless noted, calls come from the whole dose curve; as a rule, active = well fitted inhibition curve with a large enough effect (not every such curve was filed as active); inconclusive = small, poorly fitted or top-dose-only effect, or another doubt; inactive = no such curve, though single readings can be large or run the other way. Unless noted, % is set by controls: 0 for no effect and ±100 for the full control effect.

SMILES	IMPase Li cell	HPGD inh	12-hLO inh	PNC inhibitor	ALDH1A1 inh	IMPase inh
O=C(C=C1SCCS1)/C=C/c1ccco1	-1.8%[38.3 µM]	-9.5%	-9.4%	1.0	-16.1%	4.3
COc1cccc(C(=O)Nn2c(-c3cccs3)nc3ccccc3c2=O)c1OC	0.8%	-25.0%	0.9%	-3.5	-15.2%	x
Cc1ccc(C)n1-c1sc2c(c1C#N)CCCC2	15.6%	-15.6%	-22.7%	-100.0*	-5.0%	0.5
Cc1onc(-c2ccccc2Cl)c1C(=O)OCN1C(=O)c2ccccc2C1=O	11.5%[38.3 µM]	11.2µM*	-5.7%	14.5	-0.8%	-0.6
COc1ccc(NC(=O)/C(Cl)=C(/Cl)S(=O)Cc2ccccc2)cn1 (configuration not stated)	73.1%[38.3 µM]	u	-14.4%	u	12.6µM*	15.2
CCOC(=O)c1c(C)c(C(=O)N2CCc3ccccc3C2)c(C)n1CC	-9.9%[38.3 µM]	4.47µM*	-4.4%	20.6	u	5.3
COC(=O)c1ccc(/C=N/OCC(=O)NC2CCCC(C)C2C)cc1 (configuration not stated)	-1.4%[38.3 µM]	11.2µM*	1.2%	10.7	1.6%	1.7
COc1cccc(-n2c(SCC(=O)Nc3nccs3)nnc2-c2ccoc2C)c1	9.8%	-13.6%	3.3%	-100.0*	u	-10.1
CCN(CC)C(=O)CSc1nc2cccnc2n1-c1ccccc1OC	-3.3%[38.3 µM]	-5.2%	-0.3%	-0.7	u	-2.6
O=C(O)c1ccc(N[C@@H]2OC[C@@H](O)[C@@H](O)[C@@H]2O)cc1	9.5%	-6.5%	x	x	3.3%	x
O=C(C(NS(=O)(=O)c1cccs1)c1ccccc1)N1CCN(c2ccccc2)CC1 (configuration not stated)	-4.4%[38.3 µM]	-10.5%	-2.7%	30.3	u	4.1
c1csc(C2Nc3cccc4cccc(c34)N2)c1	10.5%[38.3 µM]	u	7.6%	48.2	u	3.6
CCN(CC)S(=O)(=O)c1cccc(-c2nnc(SC(C)C#N)n2Cc2ccccc2)c1 (configuration not stated)	8.6%[38.3 µM]	-1.3%	-4.0%	4.7	7.94µM*	-1.5
CN(C)c1ccc(C(=O)NCC2CCCO2)cc1 (configuration not stated)	1.8%	14.1µM*	-0.5%	u	1.0%	-2.4[0.369 µM]
O=C(Nc1ccc(Br)cc1)N1CCCCCCC1	-7.7%[38.3 µM]	-8.9%	-2.6%	u	0.3%	1.3
C[N+](C)(C)c1ccc(/C=N/Nc2nc(Cl)c(C#N)c(Cl)c2Cl)cc1	29.7%	-23.8%	-0.4%	u	15.8µM*	10.2
Cc1cccc(NC(=O)Cn2cc(C(=O)C3CCCCC3)c3ccccc32)c1	x	x	x	x	x	-23.6
Cc1ccc(N2CC(c3nnc(Cc4ccc(Cl)cc4)o3)CC2=O)cc1 (configuration not stated)	x	x	x	x	x	4.2
CSC(N)=NCCC[C@H](N)C(=O)O	7.2%	-5.0%	x	x	4.3%	x
Cc1nc2ccccc2n1CC(=O)N1CC(=O)Nc2ccccc21	9.2%[38.3 µM]	-2.7%	-2.8%	24.9	u	4.0
CN1/C(=C/C(=O)C2CCC2)Sc2ccccc21	-9.5%[38.3 µM]	-28.9%	-11.4%	u	3.55µM*	2.4
COc1ccc(C(C)=O)cc1COC(=O)CNC(=O)c1ccc(Cl)cc1	u	15.8µM*	-5.3%	-15.1	-0.7%	15.2
CC(C)c1ccc(NCCC(=O)c2cccs2)cc1	0.5%	-11.5%	-3.7%	u	2.82µM*	x
Cc1cccc(CNc2ncnc3ccc(-c4ccccc4C#N)cc23)c1	-3.1%	u	1.2%	x	u	x
Cc1cc(C)cc(NC(c2cccc(Cl)c2)c2nnc(-c3ccccc3)o2)c1 (configuration not stated)	x	x	x	x	x	9.7
SMILES	IMPase Li cell	HPGD inh	12-hLO inh	PNC inhibitor	ALDH1A1 inh	IMPase inh
Cc1ccc(NS(=O)(=O)c2cc(NC(=O)c3ccc4c(c3)NC(=O)CS4)ccc2Cl)c(C)c1	11.0%	x	x	x	10µM*	x
Cc1ccc(NC(=O)c2sc3nc4c(c(-c5ccco5)c3c2N)CCC4)cc1	u	-24.4%	-29.2%	13.9	4.47µM*	2.8
COc1ccc(-n2c(=O)c(-c3cccs3)nc3cnc(OC)nc32)cc1	-0.6%	x	x	x	22.0%	x
OCCNc1nc(Nc2ccccc2)nc2ccccc12	19.4%	-10.9%	-8.0%	-118.9*	2.7%	8.1
Cc1cccc(C)c1OCCN1C(=O)NC(C)(c2ccccc2)C1=O (configuration not stated)	-3.2%	x	x	x	5.0%	x
COC(c1ccccc1Br)C(C)/C=C/CCO (configuration not stated)	x	x	x	x	3.16µM*	x
N#Cc1ccccc1Sc1ccccc1C(=O)OCC(=O)N1CCN(C(=O)c2ccco2)CC1	3.5%[38.3 µM]	u	0.2%	-28.3	14.1µM*	9.8
Cc1cccc2c1N(CCOc1ccccc1Cl)C(=O)C2=O	-6.2%	-19.5%	3.4%	-15.0	0.9%	3.6
CCc1cccc(NC(=O)CSc2nc3c(c(=O)[nH]2)CCCC3)c1	0.8%	10µM*	-3.4%	3.6	3.3%	x
CCOC(=O)c1ccccc1Nc1cc(C)nc2nc(C)nn12	1.8%	2.24µM*	-4.2%	-9.5	5.4%	-5.4
COc1ccc(C(c2nnnn2CC2CCCO2)N2CCN(c3ccc(F)cc3)CC2)cc1 (configuration not stated)	19.7%[38.3 µM]	-13.3%	-3.3%	-85.9*	-5.7%	-6.2
O=C(Cc1ccc(Br)cc1)c1ccc(O)cc1O	x	x	u	-17.7	2.1%	-3.7
CCCCN1CCc2c([nH]c3ccc(C)cc23)C1=O	-27.9%[38.3 µM]	u	-7.1%	-100.0*	u	1.2
Nc1c(C(=O)Nc2ccc(F)cc2)sc2nc(-c3ccco3)ccc12	u	u	-28.4%	3.1	u	-28.8
CC(C)c1nc2ccccc2n1CC(O)COC1CCCCC1 (configuration not stated)	4.5%	x	x	x	28.2µM*	x
CN1CCN(C(=O)C2CCC(CNS(=O)(=O)c3cccc4cccnc34)CC2)CC1 (configuration not stated)	5.7%[38.3 µM]	15.8µM*	4.5%	-0.1	0.0%	-0.1
COc1ccc(-n2c(SCC(=O)NCCC(C)C)nc3ccsc3c2=O)cc1	-9.8%[38.3 µM]	u	-6.7%	-16.3	20µM*	u
CC(C)CCn1c(=O)c2ccccc2n2c(CN(C)Cc3ccccc3)nnc12	13.4%	-14.7%	-4.3%	20.5	u	3.4
COc1ccccc1-c1nc(NCCN2CCOCC2)c2ccccc2n1	6.1%	x	x	x	-16.3%	x
NC(=O)c1c(NC(=S)Nc2ccccc2)sc2c1CCCC2	-12.4%	x	x	x	7.94µM*	x
CCOC(=O)NC1(C(F)(F)F)NC(=O)N(c2ccc(C)c(C)c2)C1=O (configuration not stated)	x	x	x	x	x	-10.7
c1ccc2[nH]c3cc4ncnc4cc3nc2c1	18.1%	-12.0%	-3.2%	-81.2*	-7.2%	x
